# Source: PubChem (several laboratories)
# Mac1 fbg enh: increases human CD11b/CD18 adhesion to fibrinogen; P05107+P11215; activation, % at 10 µM; AID 1499; K562 CD11b/CD18 adhesion to fibrinogen, ATPlite luminescence; actives 0.07% (n = 93,000);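 active means 10 µM primary screen giving 50% or more activity, confirmed by 40% or more on retest at that dose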
# Ec RNAP inh: blocks E. coli RNA polymerase transcription | P0A8V2 | fluorescence transcription assay | inhibition, %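 (tested at 10 µM)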 | actives 0.2% (n = 62,000); in the data active means inhibition above about 20%;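 further: 0% = enzyme without compound and 100% = no enzyme blank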
# Pyk2 oligo antag: antagonists of human Pyk2 oligomerization | Q293 cells, Pyk2 FERM NanoBiT luminescence; stronger effect = lower value | AID 1347419 | actives 0.83% (n = 99,000) | Q14289 | z-score (the deposit names both 25 µM and 10 µM);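 active means Z-score of -3 or lower, scaled per plate to the spread of control and sample wells; inactive means z-score above -3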;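 further: negative z-score means lost luminescence so less FERM oligomerization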
# CD11b adhes inh: blocks human CD11b/CD18 adhesion to fibrinogen; actives 0.54% (n = 93,000); inhibition, % at 10 µM; P05107+P11215; K562 CD11b/CD18 adhesion to fibrinogen, ATPlite luminescence; Mn2+ added to activate the integrin; AID 1497;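 active means primary inhibition of 50% or more at 10 µM, then 40% or more on retest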
# Cav32 inh: human Cav3.2 channel inhibition, primary screen | O95180 | Cav3.2-expressing cells, Fluo-4 calcium fluorescence FDSS; stronger effect = lower value | B-score at 10 µM | actives 4% (n = 100,000);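 active means single-dose well whose peak fluorescence ratio is a statistical outlier from its plate by either plate-standardised score or position-corrected B-score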
# * marks the source's active call; other numbers are inactive results; nt = no result given. This is a sample that favours compounds with a hit; in the whole collection about 4.2% have one here.
SMILES,Mac1 fbg enh,Ec RNAP inh,Pyk2 oligo antag,CD11b adhes inh,Cav32 inh
CCCCn1c(NC(=O)c2ccccc2)c(C#N)c2nc3ccccc3nc21,-10,-2,-2.4,99*,nt
Cn1cc(-c2nnnn2-c2cccc(C(F)(F)F)c2)c(C(F)(F)F)n1,-2,nt,0.27,-36,nt
Cc1ccc(COn2c(-c3ccc(Cl)cc3Cl)nc3ncccc32)cc1,1,nt,-0.99,21,-5.4*
COc1ccc(-c2nc3ccccc3n2Cc2ccccc2)cc1,0,nt,-1.1,-10,-9.9*
O=C(Cn1c(=O)c(=O)n(Cc2ccccc2)c2ccc(Cl)cc21)Nc1cccc(F)c1,9,nt,nt,-5,nt
CCN(CC)S(=O)(=O)c1ccc(C(=O)NCc2nnc(SCC(=O)OC)n2C)cc1,-2,7,-0.34,-12,-3.8*
CCC(C)(NC(=O)c1cccc(N2C(=O)CSC2c2ccccc2)c1)C(=O)Nc1ccccc1C (configuration not stated),7,nt,-0.03,3,-5.1*
O=C1N=C2SCCN2/C1=C\c1ccccc1Cl,6,nt,-0.03,-10,1.6
CCNc1nc(NC(C)C)nc(ON=C(C)C)n1,2,nt,nt,0,nt
COc1cccc(NC(=O)C(NCCC(C)C)c2ccccc2)c1 (configuration not stated),-3,nt,-0.67,-16,-6.2*
CCOC(=O)COc1ccc(S(=O)(=O)NCc2ccco2)cc1,-4,13,1.4,-6,0.093
CCC(=O)Nc1ccc(NC(=O)C23CC4CC(CC(C4)C2)C3)cn1,-7,5,0.58,-22,0.47
O[C@@H]([C@H](O)[C@H](O)CBr)[C@H](O)CBr,nt,nt,nt,nt,0.5
C/C(CCc1ccc2c(c1)OCO2)=N\N=C(/N)SC1CC(=O)N(c2ccccc2F)C1=O (configuration not stated),nt,nt,0.7,nt,-5.9*
Cc1cc(Cl)ccc1OC(C)C(=O)Nc1ccc(S(=O)(=O)Nc2cnc3ccccc3n2)cc1 (configuration not stated),nt,nt,0.18,nt,-2.6
COc1c(N2CCN(C(=S)Nc3ccc(F)cc3)C(C)C2)c(F)cc2c(=O)c(C(=O)O)cn(C3CC3)c12 (configuration not stated),nt,nt,-0.75,nt,3.6*
Cc1cccc(CSCCNC(=O)CSCc2ccc([N+](=O)[O-])cc2)c1,2,nt,0.99,9,-3.2*
Cc1cc(C)c2cc(CN(CCN3CCCC3)C(=O)Nc3ccc(F)cc3)c(=O)[nH]c2c1,2,6,2.8,42,-1.2
CCSc1nnnn1-c1ccccc1,-1,nt,-0.21,3,-0.41
CCOC(=O)Cc1csc(NC(=O)CSc2nnnn2-c2ccc(C)cc2C)n1,nt,nt,-1,nt,-2.8
Cc1ccc(NC(=O)C2(c3ccccc3)CC2(Cl)Cl)cc1C (configuration not stated),nt,nt,-3.2*,nt,nt
O=c1[nH]c(NCCO)nc2c1C1(CCCC1)Cc1ccccc1-2,nt,nt,-0.76,nt,-4.1*
Clc1ccccc1CSc1nnc(-c2ccccn2)n1Cc1ccco1,-3,5,-2.5,-5,-3.1
CC(C)(C)c1nc(N2CCN(C(=O)c3ccco3)CC2)c2nnn(Cc3ccccc3)c2n1,nt,nt,-1.2,nt,-7.2*
Cc1ccc2c(c1)cc(CN(Cc1cccnc1)C(=O)NCc1ccccc1)c1nnnn12,6,nt,-0.67,-15,-0.066
SMILES,Mac1 fbg enh,Ec RNAP inh,Pyk2 oligo antag,CD11b adhes inh,Cav32 inh
CC(=O)Nc1ccc(Nc2cc(C)nc3c(-c4ccccc4)cnn23)cc1,2,nt,nt,14,nt
Cc1ccc(-c2nn3c(C)nnc3s2)cc1NC(=O)c1cccs1,18,5,0.4,10,0.22
COc1ccc(-n2c(Cc3cccn3C)nnc2SCC(=O)Nc2cccc(Cl)c2)cc1,4,-6,nt,-5,-13*
Cc1ccc(Cn2ncc3c(N4CCN(c5ccccc5C)CC4)ncnc32)cc1,-5,8,0.16,55,-5.6*
O=C(NCCC(c1ccccc1)c1ccccc1)c1ccc(Br)o1,2,nt,-0.92,15,-6.5*
CCOc1ccc(-n2c(SCc3ccc(C#N)cc3)nnc2-c2cccnc2)cc1,nt,9,-0.47,nt,-6.8*
CCOc1c(CNCCNC(=O)c2nonc2N)cccc1OC,-2,4,-0.51,2,0.18
